Reference: the supplement of paper PMC9262897, “Low-cost anti-mycobacterial drug discovery using engineered E. coli” (Nature Communications, 2022)
Counter-ions that a name gives are not always drawn. ± gives the standard deviation of the averaged measurements.

How the values were obtained:
Assay in all cases: growth (OD600 after 10 h); higher = more growth (less inhibition)
[1] = test system: E. coli TESEC Alr+ wild-type control; details: compound 0.1 mM; raw OD600 reference: median of DMSO wells 0.241, cell-free background 0.041
Protocol: (§1)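 TESEC Mtb Alr E. coli, or the Alr+ wild-type control, in 384-well plates with Prestwick library compounds at 0.1 mM and 1% DMSO, across arabinose induction levels of 1E3 to 1E7 nM. Growth is read as OD600 after 10 h at 37 °C in triplicate biological replicates.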

E. coli TESEC Mtb Alr [2] = details: compound 0.1 mM
Protocol: as §1

E. coli TESEC Mtb Asd = details: compound 0.1 mM
Protocol: (§2)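 TESEC E. coli strains in which the native enzyme is deleted and replaced by arabinose-inducible Mtb Asd, DapB, CysH or TrpD, each grown in its selective medium. Strains were screened against the Prestwick library at 0.1 mM and 1% DMSO in 384-well format at low and high arabinose induction. Growth is read as OD600 after 10 h in triplicate.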

E. coli TESEC Mtb DapB = details: compound 0.1 mM
Protocol: as §2

[3] = test system: E. coli TESEC Alr+ wild-type control; details: compound 0.1 mM; raw OD600 reference: median of DMSO wells 0.49, cell-free background 0.052
Protocol: (§3)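 TESEC Mtb Alr E. coli (ΔaraC ΔtolC ΔentC Δalr ΔdadX, arabinose-inducible Mtb Alr) or the Alr+ wild-type control strain, grown in defined M9-fructose medium without D-alanine in 96-well plates with Prestwick library compounds at 0.1 mM and 1% DMSO. Low Alr induction is 0.1 µM arabinose and high induction is 10 mM arabinose.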

E. coli TESEC Mtb Alr [4] = details: compound 0.1 mM; remark: listed apart in the source
Protocol: as §3

[5] = arabinose 1000 nM, raw OD600 reference: median of DMSO wells 0.294, cell-free background 0.041
[6] = arabinose 10000 nM, raw OD600 reference: median of DMSO wells 0.264, cell-free background 0.041
[7] = arabinose 100000 nM, raw OD600 reference: median of DMSO wells 0.201, cell-free background 0.041
[8] = arabinose 1000000 nM, raw OD600 reference: median of DMSO wells 0.193, cell-free background 0.041
[9] = arabinose 10000000 nM, raw OD600 reference: median of DMSO wells 0.146, cell-free background 0.041
[10] = arabinose induction (level): High, raw OD600 reference: median of DMSO wells 0.331, cell-free background 0.041
[11] = arabinose induction (level): Low, raw OD600 reference: median of DMSO wells 0.417, cell-free background 0.041
[12] = arabinose induction (level): High, raw OD600 reference: median of DMSO wells […], cell-free background 0.041
[13] = arabinose induction (level): Low, raw OD600 reference: median of DMSO wells 0.227, cell-free background 0.041
[14] = arabinose 100 nM, raw OD600 reference: median of DMSO wells 0.413, cell-free background 0.052
[15] = arabinose 10000000 nM, raw OD600 reference: median of DMSO wells […], cell-free background 0.052

SMILES	growth [1]	growth (E. coli TESEC Mtb Alr [2]; [5])	growth (E. coli TESEC Mtb Alr [2]; [6])	growth (E. coli TESEC Mtb Alr [2]; [7])	growth (E. coli TESEC Mtb Alr [2]; [8])	growth (E. coli TESEC Mtb Alr [2]; [9])	growth (E. coli TESEC Mtb Asd; [10])	growth (E. coli TESEC Mtb Asd; [11])	growth (E. coli TESEC Mtb DapB; [12])	growth (E. coli TESEC Mtb DapB; [13])	growth [3]	growth (E. coli TESEC Mtb Alr [4]; [14])	growth (E. coli TESEC Mtb Alr [4]; [15])
Nc1ccc(S(=O)(=O)c2ccc(N)cc2)cc1 [Dapsone]	0.256 ± 0.0028	0.282 ± 0.019	0.23 ± 0.0077	0.227 ± 0.019	0.1616 ± 0.0011	0.141 ± 0.0065	0.433 ± 0.092	0.339 ± 0.012	0.214 ± 0.0025	0.25 ± 0.058	0.491 ± 0.054	0.422 ± 0.01	0.367 ± 0.018
CO[C@@]1(NC(=O)CSCC#N)C(=O)N2C(C(=O)O)=C(CSc3nnnn3C)CS[C@@H]21 [Cefmetazole sodium salt]	0.0393 ± 0.0013	0.0392 ± 0.0012	0.0395 ± 0.00076	0.0392 ± 0.0027	0.03973 ± 5.8e-05	0.03957 ± 0.00025	0.0524 ± 0.0042	0.0557 ± 0.0072	0.0493 ± 0.0012	0.0513 ± 0.0023	0.0516 ± 0.012	0.0461 ± 0.00055	0.0549 ± 0.0037
CCCCN1CCCCC1C(=O)Nc1c(C)cccc1C (stereo not drawn) [Bupivacaine hydrochloride]	0.2359 ± 0.0017	0.301 ± 0.0072	0.247 ± 0.0053	0.21 ± 0.0045	0.167 ± 0.0039	0.157 ± 0.0046	0.257 ± 0.046	0.418 ± 0.025	0.187 ± 0.013	0.266 ± 0.047	0.489 ± 0.051	0.409 ± 0.01	0.339 ± 0.014
CC(C)(C)NCC(O)COc1cccc2c1CC(O)C(O)C2 (stereo not drawn) [Nadolol]	0.254 ± 0.016	0.303 ± 0.014	0.267 ± 0.0029	0.192 ± 0.025	0.2 ± 0.0078	0.137 ± 0.0026	0.336 ± 0.067	0.442 ± 0.0083	0.201 ± 0.02	0.259 ± 0.018	0.493 ± 0.12	0.408 ± 0.011	0.384 ± 0.015
CCCCN(CCCC)CCCOC(=O)c1ccc(N)cc1 [Butacaine]	0.2003 ± 0.0014	0.284 ± 0.019	0.275 ± 0.01	0.181 ± 0.013	0.189 ± 0.0068	0.14 ± 0.0032	0.275 ± 0.029	0.445 ± 0.06	0.182 ± 0.0067	0.208 ± 0.016	0.474 ± 0.038	0.408 ± 0.013	0.337 ± 0.019
CC(=O)CC(c1ccc([N+](=O)[O-])cc1)c1c(O)c2ccccc2oc1=O (stereo not drawn) [Acenocoumarol]	0.244 ± 0.0011	0.298 ± 0.0045	0.2588 ± 0.0011	0.175 ± 0.0092	0.1675 ± 0.0012	0.139 ± 0.0017	0.26 ± 0.023	0.293 ± 0.051	0.175 ± 0.015	0.189 ± 0.0085	0.503 ± 0.0074	0.395 ± 0.011	0.323 ± 0.024
O=C1CN(/N=C/c2ccc([N+](=O)[O-])o2)C(=O)N1 [Nitrofurantoin]	0.0453 ± 0.00076	0.181 ± 0.0058	0.0822 ± 0.0037	0.04437 ± 0.00021	0.0737 ± 0.0054	0.0451 ± 0.00093	0.196 ± 0.034	0.341 ± 0.038	0.172 ± 0.009	0.218 ± 0.034	0.053 ± 0.00026	0.0546 ± 0.0087	0.055 ± 0.0017
NCCc1cc[nH]n1 [Betazole hydrochloride]	0.25 ± 0.0071	0.254 ± 0.06	0.259 ± 0.014	0.2 ± 0.03	0.1943 ± 0.00064	0.14 ± 0.0021	0.279 ± 0.0079	0.379 ± 0.081	0.215 ± 0.021	0.254 ± 0.052	0.494 ± 0.066	0.408 ± 0.013	0.305 ± 0.067
COC(=O)C1=C(C)NC(C)=C(C(=O)OCC(C)C)C1c1ccccc1[N+](=O)[O-] (stereo not drawn) [Nisoldipine]	0.0411 ± 0.00044	0.189 ± 0.022	0.1989 ± 0.0016	0.133 ± 0.0061	0.101 ± 0.011	0.112 ± 0.0029	0.0578 ± 0.0013	0.0593 ± 0.0039	0.122 ± 0.0061	0.114 ± 0.0044	0.433 ± 0.007	0.386 ± 0.0062	0.223 ± 0.012
COc1cc(N)c(Cl)cc1C(=O)NC1CCN(Cc2ccccc2)CC1 [Clebopride maleate]	0.19 ± 0.002	0.263 ± 0.0076	0.24 ± 0.005	0.171 ± 0.016	0.132 ± 0.0034	0.129 ± 0.0055	0.163 ± 0.016	0.277 ± 0.036	0.2 ± 0.011	0.223 ± 0.031	0.474 ± 0.027	0.397 ± 0.0065	0.314 ± 0.016
CCOC(=O)c1ccc(N)cc1 [Benzocaine]	0.249 ± 0.0072	0.324 ± 0.02	0.263 ± 0.0073	0.213 ± 0.011	0.182 ± 0.0029	0.1551 ± 0.0012	0.469 ± 0.013	0.453 ± 0.027	0.212 ± 0.013	0.24 ± 0.034	0.432 ± 0.0086	0.4093 ± 0.00068	0.323 ± 0.018
CCCNC(=O)NS(=O)(=O)c1ccc(Cl)cc1 [Chlorpropamide]	0.255 ± 0.0063	0.301 ± 0.007	0.25 ± 0.0077	0.23 ± 0.048	0.184 ± 0.008	0.141 ± 0.0057	0.392 ± 0.035	0.409 ± 0.057	0.234 ± 0.032	0.231 ± 0.0079	0.525 ± 0.065	0.396 ± 0.02	0.3521 ± 0.0031
CC1COc2c(N3CCN(C)CC3)c(F)cc3c(=O)c(C(=O)O)cn1c23 (stereo not drawn) [Ofloxacin]	0.04363 ± 5.8e-05	0.0426 ± 0.00057	0.03877 ± 0.00015	0.0435 ± 0.0001	0.03957 ± 0.00029	0.044 ± 0.0001	0.0587 ± 0.0023	0.0597 ± 0.0025	0.0501 ± 0.0018	0.05347 ± 0.00015	0.0509 ± 0.00059	0.0542 ± 0.0012	0.05103 ± 0.00031
CC/C(=C(\c1ccccc1)c1ccc(OCCN(C)C)cc1)c1ccccc1 [Tamoxifen citrate]	0.0423 ± 0.0005	0.0419 ± 0.002	0.048 ± 0.0005	0.0466 ± 0.0016	0.0485 ± 0.0015	0.0425 ± 0.00078	0.0517 ± 0.002	0.0526 ± 0.002	0.04873 ± 0.00038	0.0937 ± 0.078	0.0552 ± 0.015	0.0503 ± 0.00091	0.0549 ± 0.0014
CNC1(C)C2CCC(C2)C1(C)C (stereo not drawn) [Mecamylamine hydrochloride]	0.242 ± 0.006	0.307 ± 0.0084	0.293 ± 0.0071	0.214 ± 0.034	0.185 ± 0.016	0.156 ± 0.0054	0.266 ± 0.078	0.304 ± 0.093	0.187 ± 0.018	0.238 ± 0.012	0.462 ± 0.03	0.433 ± 0.0029	0.312 ± 0.02
CCN1CC(CCN2CCOCC2)C(c2ccccc2)(c2ccccc2)C1=O (stereo not drawn) [Doxapram hydrochloride]	0.234 ± 0.0045	0.284 ± 0.0045	0.248 ± 0.004	0.199 ± 0.018	0.205 ± 0.016	0.1315 ± 0.0013	0.309 ± 0.091	0.426 ± 0.072	0.205 ± 0.018	0.243 ± 0.017	0.54 ± 0.012	0.394 ± 0.016	0.339 ± 0.014
